Screening results: PubChem BioAssay, NMMLSC
Only some compounds are listed: those with a hit (about 2.9% of all), similar ones and a draw of the others.
MEKK2 WT-MEK5 = raises or lowers MEK5 binding to wildtype human MEKK2 PB1 domain | Q9Y2U5 | bead flow cytometry, Alexa488-MEK5 binding to MEKK2 WT; actives lie on both sides | binding response (% of control), % at 10 µM | 290,000 tested, 1.1% active; in the data active = binding response below about 67% or above about 130%
MEKK3 PB1 HTS = modulators (inhibitors or enhancers) of MEK5 binding to human MEKK3 PB1 domain | bead-based flow cytometry, Alexa488-MEK5 binding to MEKK3; actives lie on both sides; 0 = blocked by unlabeled MEK5, 100 = vehicle | binding response (% of control), % at 10 µM | 290,000 tested, 1.4% active;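 active = binding response more than 3 SD above or below the average of its plate-row segment, actives on both sides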;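 note: Alexa488 bead fluorescence after subtracting the streptavidin-only scavenger bead signal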
GRK2 aptamer HTS = blocks RNA aptamer binding to human GRK2. P25098. bead flow cytometry, FAM-aptamer displacement from GRK2. inhibition of aptamer binding, % at 10 µM. 330,000 tested, 0.59% active;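 active = inhibition of aptamer binding above 40%, roughly 3 SD of noise, on plates passing a quality check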;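 note: median bead fluorescence of bound FAM aptamer so fluorescent compounds give negative values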
MEKK2mut PB1 HTS = signal of MEK5 binding to mutant human MEKK2 PB1 domain. percent response, % at 10 µM. 290,000 tested, 0.35% active. bead flow cytometry, Alexa488-MEK5 binding to MEKK2 mutant; in the data active = percent response above about 24%, passing the limit was not always enough
Beta2AR agonist = activates human beta-2 adrenergic receptor causing internalization | Am2.2-beta2AR cells, FAP receptor internalization, flow cytometry | response, % (concentration not given with the values) | 340,000 tested, 0.43% active | AID 504454;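 active = response above a set limit, near 3 SD of response in nonfluorescent compounds, cut at about 42% in these data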
Target sequence (P07550 whole entry, looked up): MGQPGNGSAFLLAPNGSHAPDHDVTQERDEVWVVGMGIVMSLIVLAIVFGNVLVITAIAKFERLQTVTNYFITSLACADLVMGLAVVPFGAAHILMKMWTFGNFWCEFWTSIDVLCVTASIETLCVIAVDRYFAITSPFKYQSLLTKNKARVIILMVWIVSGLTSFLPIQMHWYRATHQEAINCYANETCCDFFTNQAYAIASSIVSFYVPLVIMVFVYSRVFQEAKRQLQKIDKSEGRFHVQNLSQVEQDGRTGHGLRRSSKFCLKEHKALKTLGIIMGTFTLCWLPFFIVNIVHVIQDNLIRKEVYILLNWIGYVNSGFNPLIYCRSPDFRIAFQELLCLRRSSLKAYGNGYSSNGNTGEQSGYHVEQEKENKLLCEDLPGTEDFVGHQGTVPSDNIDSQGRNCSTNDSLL
* marks the source's active call; other numbers are inactive results; ! = a repeat was not active; [ ] = another dose, or the depositor's remark.

Screening Cc1[nH][nH]c(=O)c1C(c1cc(Br)ccc1O)c1c(C)[nH][nH]c1=O returned MEKK2 WT-MEK5 103, MEKK3 PB1 HTS 105, GRK2 aptamer HTS 1, MEKK2mut PB1 HTS 3 and Beta2AR agonist -4.
For Brc1ccsc1/C=N/Nc1ccccc1 the results were GRK2 aptamer HTS 2 and Beta2AR agonist 2.
Screening O=C(CCNC(=O)c1ccc(Cl)cc1)NCC(c1ccco1)N1CCCC1 (configuration not stated) returned Beta2AR agonist 5.
O=C(CN1C(=O)/C(=C2\SC(=S)N(C3CCS(=O)(=O)C3)C2=O)c2ccccc21)Nc1ccccc1 (configuration not stated) was read as MEKK2 WT-MEK5 123, MEKK3 PB1 HTS 95, GRK2 aptamer HTS 0, MEKK2mut PB1 HTS 5 and Beta2AR agonist 12.
`O=C(Nc1ccc2c(c1)OCO2)C(=O)c1c[nH]c2ccccc12` gave MEKK2 WT-MEK5 100, MEKK3 PB1 HTS 99, GRK2 aptamer HTS 7, MEKK2mut PB1 HTS 1 and Beta2AR agonist -6.
Screening C/C(=N\Nc1nc(Cl)c(Cl)cc1Cl)c1ccc(S(=O)(=O)NCc2ccco2)cc1 returned MEKK2 WT-MEK5 99, MEKK3 PB1 HTS 104, GRK2 aptamer HTS 5, MEKK2mut PB1 HTS -2 and Beta2AR agonist 7.
For CCc1cccc(CC)c1NC(=O)COC(=O)c1cccc(-c2ccc(OC(C)=O)cc2)c1 the results were MEKK2 WT-MEK5 103, MEKK3 PB1 HTS 98, GRK2 aptamer HTS 100*, MEKK2mut PB1 HTS 11 and Beta2AR agonist 4.
For O=C(Nc1ccccc1C(=O)O)c1ccc(NC(=O)C2CC2)cc1 the results were MEKK2 WT-MEK5 1.0*[inhibitor], MEKK3 PB1 HTS 96, GRK2 aptamer HTS 1, MEKK2mut PB1 HTS -1 and Beta2AR agonist -3.
COc1ccc(CNC(=O)COC(=O)/C=C/c2cccc(Cl)c2)cc1 was read as GRK2 aptamer HTS 0 and Beta2AR agonist 0.
Screening Cc1cc(/C=N\NC(=O)CC(=O)NC2CCCCC2)c(C)n1-c1ccc(Cl)c(Cl)c1 returned MEKK2 WT-MEK5 91, MEKK3 PB1 HTS 95, GRK2 aptamer HTS 0, MEKK2mut PB1 HTS -9 and Beta2AR agonist 56*.
`C=CCn1c(=O)c2ccccc2n2c(SCC(=O)/C(C#N)=C(\C)N)nnc12` gave MEKK2 WT-MEK5 103, MEKK3 PB1 HTS 99, GRK2 aptamer HTS 0, MEKK2mut PB1 HTS 3 and Beta2AR agonist 65*!.
Screening COc1ccccc1C(=O)NC(=O)CSc1nc(C)cs1 returned GRK2 aptamer HTS 0 and Beta2AR agonist 8.
`COc1cc(C(=O)NC(=S)NC(C)C)cc(OC)c1OC` gave MEKK2 WT-MEK5 98, MEKK3 PB1 HTS 91, GRK2 aptamer HTS 0, MEKK2mut PB1 HTS -4 and Beta2AR agonist 78*.
Screening Cc1ccccc1NC(=O)CCN1C(=O)c2ccccc2C1=O returned MEKK2 WT-MEK5 103, MEKK3 PB1 HTS 103, GRK2 aptamer HTS 0, MEKK2mut PB1 HTS 2 and Beta2AR agonist -1.
`O=C(N/C=C/c1ccco1)Nc1cccc(Cl)c1` gave MEKK2 WT-MEK5 22*, MEKK3 PB1 HTS 127, GRK2 aptamer HTS 0, MEKK2mut PB1 HTS 45 and Beta2AR agonist 7.
CC(C)N1C(=O)NC2(c3ccccc3)N(C)C(=O)N(C)C12c1ccccc1 (configuration not stated) was read as MEKK2 WT-MEK5 99, MEKK3 PB1 HTS 105, GRK2 aptamer HTS 3, MEKK2mut PB1 HTS -6 and Beta2AR agonist 4.
Screening COC(=O)C1=C(O)/C(=C\c2ccc(CNS(=O)(=O)c3ccccc3)o2)N=C1C returned MEKK2 WT-MEK5 98, MEKK3 PB1 HTS 102, GRK2 aptamer HTS 72*, MEKK2mut PB1 HTS 0 and Beta2AR agonist -2.
Screening CC(C)N1CCSC1=S returned Beta2AR agonist -3.
For CCOc1ccc(C(=O)COC(=O)c2nn(CC)c(=O)c3ccccc23)cc1 the results were GRK2 aptamer HTS 4 and Beta2AR agonist -3.
`NC(=O)c1ccc[n+](Cc2ccccc2)c1` gave MEKK2 WT-MEK5 110, MEKK3 PB1 HTS 102, GRK2 aptamer HTS 80*, MEKK2mut PB1 HTS 8 and Beta2AR agonist 1.
For COc1ccc(CNc2ncnc3cc(Cl)ccc23)cc1OC the results were MEKK2 WT-MEK5 101, MEKK3 PB1 HTS 101, MEKK2mut PB1 HTS 5 and Beta2AR agonist -6.
`CC1=C(C#N)C(=O)N(C2CCS(=O)(=O)C2)C(=O)/C1=C\c1ccco1` (configuration not stated) gave MEKK2 WT-MEK5 87, MEKK3 PB1 HTS 96, GRK2 aptamer HTS 100* and MEKK2mut PB1 HTS -14.
For O=C1c2c(O)ccc(O)c2C(=O)c2c(NCCNCCO)ccc(NCCNCCO)c21 the results were GRK2 aptamer HTS 99* and Beta2AR agonist -9.
Screening Cc1ccc(S(=O)(=O)NCCNC(=O)CN2CCCC2)cc1 returned MEKK2 WT-MEK5 96, MEKK3 PB1 HTS 93, GRK2 aptamer HTS 0, MEKK2mut PB1 HTS -5 and Beta2AR agonist 2.
For CCSc1nc2ccccc2n1C(=O)/C=C\c1ccc(OC)c(OC)c1 the results were MEKK2 WT-MEK5 95, MEKK3 PB1 HTS 100, GRK2 aptamer HTS 1, MEKK2mut PB1 HTS -3 and Beta2AR agonist 51*.
For C/C(=N/NS(=O)(=O)c1ccccc1)c1ccc(NC(=O)C2CC2)cc1 the results were MEKK2 WT-MEK5 104, MEKK3 PB1 HTS 104, GRK2 aptamer HTS 4, MEKK2mut PB1 HTS 0 and Beta2AR agonist -2.
`CCOc1ccccc1CNC(=O)C1CCCN(c2nc3ccccc3o2)C1` (configuration not stated) gave MEKK2 WT-MEK5 74, MEKK3 PB1 HTS 68*[inhibitor] and MEKK2mut PB1 HTS -14.
`O=C(N/N=C/c1ccc(O)cc1O)NC12CC3CC(CC(C3)C1)C2` gave MEKK2 WT-MEK5 104, MEKK3 PB1 HTS 109, GRK2 aptamer HTS 1, MEKK2mut PB1 HTS 5 and Beta2AR agonist 44*.
`Cc1ccc2nc(Cl)c3nnnn3c2c1` gave MEKK2 WT-MEK5 82, MEKK3 PB1 HTS 80, GRK2 aptamer HTS 4, MEKK2mut PB1 HTS -16 and Beta2AR agonist 87*.
COc1ccc(C(=O)Oc2ccc(/C=N/NC(=O)Cc3ccc([N+](=O)[O-])cc3)cc2)cc1 was read as MEKK2 WT-MEK5 104, MEKK3 PB1 HTS 93, GRK2 aptamer HTS 85*, MEKK2mut PB1 HTS -3 and Beta2AR agonist 0.
Screening COc1ccc(OC)c(NC(=O)COC(=O)CN(C)S(=O)(=O)c2ccc(C)cc2)c1 returned MEKK2 WT-MEK5 105, MEKK3 PB1 HTS 104, GRK2 aptamer HTS 100*, MEKK2mut PB1 HTS -2 and Beta2AR agonist 15.
